Measured values as given in PubChem BioAssay AID1159580 (chemical genetic matrix, 2015).
In all, about 5,500 compounds went through this assay and about 2,000 (36%) were called active. Inconclusive results (about 18%) are left out. No stated cut-off is given here; in the data, active means normalized growth mostly below about 0.91 (no sharp cut-off); inconclusive means no clear call, values can overlap the other calls; inactive means mostly above about 0.92. This is one part of the list.

Experiment: chemical genetic growth profiling, strain panel (AID 1159580);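 further: tested at 20 µM; growth read once vehicle control cultures reached saturation at 30 °C; 1 = growth at the plate median or of vehicle wells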
Conditions: S. cerevisiae deletion strains, growth OD

Measured: normalized growth

NC1(C(=O)O)CCc2cc(C(=O)O)ccc21 (stereo not drawn)
inactive: locus YAL040C, strain CLN3, stronger effect = lower value 0.959 | locus YER002W, strain NOP16, stronger effect = lower value 0.997 | locus YGR078C, strain PAC10, stronger effect = lower value 1.01 | locus YNL128W, strain TEP1, stronger effect = lower value 0.997 | locus YNL175C, strain NOP13, stronger effect = lower value 0.988 | locus YNL197C, strain WHI3, stronger effect = lower value 0.998 | locus YNL224C, strain SQS1, stronger effect = lower value 1.01 | locus YOR083W, strain WHI5 (second series), stronger effect = lower value 0.993
